ChEMBL document CHEMBL1157539, “Thousands of chemical starting points for antimalarial lead identification” (Nature, 2010)

Legend:
Format in all cases: functional
[1] = system: Plasmodium falciparum; experiment: GSK_TCMDC: Inhibition of Plasmodium falciparum 3D7 in whole red blood cells, using parasite LDH activity as an index of growth. Test compounds present at 2uM
[2] = system: Plasmodium falciparum; experiment: GSK_TCMDC: Inhibition of Plasmodium falciparum Dd2 in whole red blood cells, using parasite LDH activity as an index of growth. Test compounds present at 2uM
[3] = system: HepG2; experiment: GSK_TCMDC: Percent inhibition of human HepG2 cell line. Test compounds present at 10uM.

Structure (SMILES): O=C(O)C(F)(F)F.c1ccc(CN2CCC(NCc3ccc(-c4ccc(CNCc5cccnc5)cn4)cc3)CC2)cc1
- Inhibition [1]: 97%
- Inhibition [2]: 13%
- Inhibition [3]: 0%

Structure (SMILES): COCCCNc1nc2cc(OC)c(OC)cc2c2nc(-c3ccccc3)nn12
- Inhibition [1]: 95%
- Inhibition [2]: 97%
- Inhibition [3]: 6%

Structure (SMILES): CN1Cc2ccc(NS(=O)(=O)c3ccc(-c4ccoc4)cc3)cc2C1.Cl
- Inhibition [1]: 97%
- Inhibition [2]: 2%
- Inhibition [3]: 0%

Structure (SMILES): CCCCn1c(C(C)Oc2ccc(Cl)cc2Cl)nc2cc(S(N)(=O)=O)ccc21 (configuration not stated)
- Inhibition [1]: 94%
- Inhibition [2]: 45%
- Inhibition [3]: 24%

Structure (SMILES): Br.Cn1c(=N)n(CC(=O)OCc2ccc(OCc3ccccc3)cc2)c2ccccc21
- Inhibition [1]: 100%
- Inhibition [2]: 74%
- Inhibition [3]: 5%

Structure (SMILES): CC(C)CC(C)NC(=O)C1Cc2c([nH]c3ccc(F)cc23)C2(CCN(Cc3ccccc3)CC2)N1 (configuration not stated)
- Inhibition [1]: 97%
- Inhibition [2]: 49%
- Inhibition [3]: 18%

Structure (SMILES): Cc1cccc(C(=O)Nc2ccnc(N3CCCN(Cc4cccc(O)c4)CC3)c2)c1.O=C(O)C(F)(F)F
- Inhibition [1]: 84%
- Inhibition [2]: 13%
- Inhibition [3]: 0%

Structure (SMILES): CS(=O)(=O)CCNC(=O)c1ccc(-c2cc3c(Nc4ccc5c(cnn5Cc5ccccc5)c4)ncnc3cn2)o1.Cl
- Inhibition [1]: 97%
- Inhibition [2]: 46%
- Inhibition [3]: 6%

Structure (SMILES): CC(C)[C@H](NCC(=O)c1ccccc1)C(=O)O.Cl
- Inhibition [1]: 99%
- Inhibition [2]: 0%
- Inhibition [3]: 6%

Structure (SMILES): Nc1nc(N)c2cc(N(Cc3ccccc3)Cc3ccccc3)ccc2n1
- Inhibition [1]: 99%
- Inhibition [2]: 88%
- Inhibition [3]: 69%

Structure (SMILES): O=C(Nc1ccc(Cl)cc1)OCCn1nnnc1C(c1ccc(Cl)cc1)N1CCOCC1 (configuration not stated)
- Inhibition [1]: 90%
- Inhibition [2]: 79%
- Inhibition [3]: 1%

Structure (SMILES): Cn1nc(-c2ccc(CNC3CCc4ccccc43)cc2)c2cnc(NCCCN3CCCC3)nc21 (configuration not stated)
- Inhibition [1]: 92%
- Inhibition [2]: 22%
- Inhibition [3]: 27%

Structure (SMILES): Fc1ccc2[nH]c(-c3ccc(-c4ccc(CN5CCC(CCN6CCCCC6)CC5)cc4)cc3)nc2c1.O=C(O)C(F)(F)F
- Inhibition [1]: 100%
- Inhibition [2]: 100%
- Inhibition [3]: 98%

Structure (SMILES): c1ccc2c(c1)ncc1c3ccccc3[nH]c21
- Inhibition [1]: 95%
- Inhibition [2]: 36%
- Inhibition [3]: 0%

Structure (SMILES): CCN(CCCN1CCCCC1)c1cc(C)nc(Nc2ccc(F)c(C(F)(F)F)c2)n1.O=C(O)C(F)(F)F
- Inhibition [1]: 100%
- Inhibition [2]: 93%
- Inhibition [3]: 32%

Structure (SMILES): COc1ccc(NC(=O)NC2CCN(CCCOc3cc(C)nc4ccccc34)CC2)cc1OC
- Inhibition [1]: 97%
- Inhibition [2]: 9%
- Inhibition [3]: 3%

Structure (SMILES): Cc1cc(C)cc(CC(=O)N2CCC(n3c(C)nc4ccc(C)cc43)CC2)c1
- Inhibition [1]: 100%
- Inhibition [2]: 100%
- Inhibition [3]: 52%

Structure (SMILES): CCCNc1ccc2nccc(CCN3CCC(NCc4ccc5c(n4)NC(=O)CS5)CC3)c2n1
- Inhibition [1]: 100%
- Inhibition [2]: 0%
- Inhibition [3]: 24%

Structure (SMILES): Cc1nnsc1C(=O)Nc1ccc(-c2cccc(-c3nc4cc(F)ccc4[nH]3)c2)cc1
- Inhibition [1]: 96%
- Inhibition [2]: 27%
- Inhibition [3]: 44%

Structure (SMILES): CCCc1cc(Cc2cnc(N)nc2N)cc(CCC)c1OCCCCC(=O)OCC
- Inhibition [1]: 93%
- Inhibition [2]: 0%
- Inhibition [3]: 1%

Structure (SMILES): Cc1nc2c(=O)sc3ccccc3c2n1Cc1ccccc1
- Inhibition [1]: 95%
- Inhibition [2]: 26%
- Inhibition [3]: 0%

Structure (SMILES): O=C(/C=C/c1ccc(Cl)c(Cl)c1)NCCCCCN1CCCC(C(=O)Nc2cccc(Cl)c2)C1 (configuration not stated)
- Inhibition [1]: 99%
- Inhibition [2]: 2%
- Inhibition [3]: 41%

Structure (SMILES): Cc1[nH]c(C)c(-c2ccc(Oc3cccc(Cl)c3)cc2)c(=O)c1Cl
- Inhibition [1]: 99%
- Inhibition [2]: 97%
- Inhibition [3]: 40%

Structure (SMILES): CC[C@H](C)CNC(=O)c1cncc(-c2cccc(CN(C)C3CCN(C)CC3)c2)c1.O=C(O)C(F)(F)F
- Inhibition [1]: 100%
- Inhibition [2]: 59%
- Inhibition [3]: 9%

Structure (SMILES): Cc1cnc(NCCc2ccc(F)cc2)nc1N[C@@H](CC(C)C)C(=O)Nc1ccccc1.O=C(O)C(F)(F)F
- Inhibition [1]: 87%
- Inhibition [2]: 29%
- Inhibition [3]: 19%

Structure (SMILES): COc1c(C2CCN(CCCCNC(=O)c3ccc(NC(=O)c4ccc(C#N)cc4)cc3)CC2)ccc2c1CCCC2
- Inhibition [1]: 97%
- Inhibition [2]: 100%
- Inhibition [3]: 81%

Structure (SMILES): CCNC1=NC2=C(CC(C(C)(C)C)CC2)C2(CCC(C(C)(C)C)CC2)S1.Cl (configuration not stated)
- Inhibition [1]: 99%
- Inhibition [2]: 99%
- Inhibition [3]: 40%

Structure (SMILES): Cc1noc(C)c1-c1ccc2c(Nc3ccc([N+](=O)[O-])cc3)c(C(N)=O)cnc2c1.Cl
- Inhibition [1]: 100%
- Inhibition [2]: 98%
- Inhibition [3]: 4%

Structure (SMILES): Cc1ccc(F)cc1-c1cc(N2CCCN(C(=O)c3ccc(Br)o3)CC2)ncn1
- Inhibition [1]: 94%
- Inhibition [2]: 91%
- Inhibition [3]: 0%
